Laboratory results taken from PubChem BioAssay (EPA / NIEHS).
Results filed as inconclusive are left out. Activity calls are given as the source filed them. How the source made its calls, unless noted: active means hit-call score of the fitted dose curve at least 0.9, where 1 is the maximum; inactive means score below 0.9.

Legend:
[1] = read-out: E-selectin (Homo sapiens) (UniProt P16581); test: BSK_3C_Eselectin: BioMAP Diversity Plus: 3C Assay for Eselectin Biomarker Activity (AID 2283015); conditions: primary human endothelial cells (HUVEC); actives raise or lower the signal;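 further: cell surface E-selectin protein quantified by ELISA 24 h after dosing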
Procedure, shortened: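 Human vascular endothelium from umbilical vein is exposed to test chemicals for 24 h. E-selectin levels are read by ELISA and compared with DMSO controls.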

[2] = read-out: Interleukin-1 alpha (IL1a), IL1A (gene 3552); test: BSK_BE3C_IL1a: BioMAP Diversity Plus: BE3C Assay for Interleukin-1 alpha (IL1a) Biomarker Activity (AID 2283016); conditions: primary human bronchial epithelial cells; actives raise or lower the signal
Procedure, shortened: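 IL-1a measured by ELISA after 24 h treatment of human primary bronchial epithelial cells, with gain or loss of signal fitted versus DMSO. Parallel cultures stained with SRB gauge overt cytotoxicity.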

[3] = read-out: Monocyte Chemoattractant Protein-1 (MCP1), CCL2 (gene 6347); test: BSK_3C_MCP1: BioMAP Diversity Plus: 3C Assay for Monocyte Chemoattractant Protein-1 (MCP1) Biomarker Activity (AID 2283017); conditions: primary human endothelial cells (HUVEC); actives raise or lower the signal
Procedure, shortened: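 Endothelial cells from human umbilical vein are dosed with chemical, cultured 24 h, then assayed for MCP-1 by ELISA; both increases and decreases are modelled against DMSO controls.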

[4] = read-out: Monocyte Chemoattractant Protein-1 (MCP1), CCL2 (gene 6347); test: BSK_4H_MCP1: BioMAP Diversity Plus: 4H Assay for Monocyte Chemoattractant Protein-1 (MCP1) Biomarker Activity (AID 2283018); conditions: primary human endothelial cells (HUVEC); actives raise or lower the signal
Procedure, shortened: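 ELISA of MCP-1 (CCL2) 24 h after chemical dosing of HUVEC in the BioMAP 4H system. Gain or loss versus DMSO fitted; parallel SRB staining (560 nm) tracked overt cytotoxicity.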

[5] = read-out: Human Leukocyte Antigen - DR isotype (HLADR), HLA-DRA (gene 3122); test: BSK_3C_HLADR: BioMAP Diversity Plus: 3C Assay for Human Leukocyte Antigen - DR isotype (HLADR) Biomarker Activity (AID 2283019); conditions: primary human endothelial cells (HUVEC); actives raise or lower the signal;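 further: ELISA of cell-surface HLA-DR on HUVEC 24 h after dosing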
Procedure, shortened: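 Endothelial cells from human umbilical vein are treated with test chemical; after 24 h, HLA-DR levels are measured by ELISA. Data are fitted in both directions using DMSO as the baseline.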

[6] = read-out: Monokine induced gamma interferon (MIG), CXCL9 (gene 4283); test: BSK_3C_MIG: BioMAP Diversity Plus: 3C Assay for Monokine induced gamma interferon (MIG) Biomarker Activity (AID 2283021); conditions: primary human endothelial cells (HUVEC); actives raise or lower the signal
Procedure, shortened: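 ELISA measurement of MIG in human umbilical vein endothelial cells 24 h after treatment. Cytotoxicity tracked by SRB staining in parallel cultures; gain or loss of signal fitted relative to DMSO.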

[7] = molecular target: human Vitamin D Receptor (VDR), VDR (gene 7421) (UniProt P11473); test: ATG_VDR_TRANS: Attagene TRANS-FACTORIAL HepG2 Assay for human Vitamin D Receptor (VDR) (AID 2283022; active means hit-call score of the fitted dose curve at least 0.9, where 1 is the maximum)
Chain of human Vitamin D Receptor (VDR), VDR (gene 7421) (P11473 whole entry, looked up, the tested form may be a part): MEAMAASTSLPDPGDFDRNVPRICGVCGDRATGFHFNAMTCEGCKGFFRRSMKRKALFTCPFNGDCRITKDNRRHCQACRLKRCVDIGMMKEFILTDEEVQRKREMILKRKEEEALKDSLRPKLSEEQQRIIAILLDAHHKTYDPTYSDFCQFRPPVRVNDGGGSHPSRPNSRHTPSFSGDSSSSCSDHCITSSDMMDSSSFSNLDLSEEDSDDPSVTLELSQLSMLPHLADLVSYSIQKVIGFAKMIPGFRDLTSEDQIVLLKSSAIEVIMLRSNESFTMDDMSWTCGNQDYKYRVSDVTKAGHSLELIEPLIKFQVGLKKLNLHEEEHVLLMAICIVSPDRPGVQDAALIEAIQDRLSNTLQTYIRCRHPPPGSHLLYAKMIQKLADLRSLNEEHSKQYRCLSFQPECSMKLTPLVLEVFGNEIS
Procedure, shortened: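 Fluorescence of labelled reporter cDNA fragments, resolved by capillary electrophoresis, gives mRNA induction after 24 h treatment of HepG2 cells carrying transfected Gal4-fusion reporter units. Activity is fitted in the positive direction with DMSO as baseline.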

[8] = BSK_3C_SRB: Viability Assessment in the BioMAP Diversity Plus: 3C Assay (AID 2283023); conditions: primary human endothelial cells (HUVEC);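 further: cells read 24 h after compound dosing; fitted both ways against DMSO so a hit may be signal rise or drop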
Procedure, shortened: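 Cells were dosed with chemical, cultured 24 h, fixed with 10% TCA, stained with 0.1% SRB and read at 560 nm. Human umbilical vein endothelium was used; DMSO served as negative control and baseline.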

[9] = read-out: Matrix Metallopeptidase 1 (MMP1), MMP1 (gene 4312); test: BSK_BE3C_MMP1: BioMAP Diversity Plus: BE3C Assay for Matrix Metallopeptidase 1 (MMP1) Biomarker Activity (AID 2283024); conditions: primary human bronchial epithelial cells; actives raise or lower the signal
Procedure, shortened: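 ELISA measurement of MMP-1 after 24 h compound exposure of primary human bronchial epithelial cells. Changes in either direction fitted relative to DMSO; parallel SRB staining checked overt cytotoxicity.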

[10] = BSK_3C_Vis: BioMAP Diversity Plus: 3C Assay for Morphology Visualization (AID 2283025); conditions: primary human endothelial cells (HUVEC);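 further: fitted both ways so gain or loss versus DMSO counts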;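 on AC50: light microscopy image of cell morphology used as background control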
Procedure, shortened: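 Light-microscopy visualization of HUVEC cultures at 24 h post-treatment, with DMSO as baseline for bidirectional fitting.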

[11] = read-out: Pselectin, SELP (gene 6403); test: BSK_4H_Pselectin: BioMAP Diversity Plus: 4H Assay for Pselectin Biomarker Activity (AID 2283026); conditions: primary human endothelial cells (HUVEC); actives raise or lower the signal
Procedure, shortened: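 ELISA of surface P-selectin on HUVEC, 24 h after dosing, with parallel SRB staining (0.1% after 10% TCA fixation, 560 nm) for overt cytotoxicity. Activity fitted in both directions relative to DMSO.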

[12] = BSK_4H_SRB: Viability Assessment in the BioMAP Diversity Plus: 4H Assay (AID 2283027); conditions: primary human endothelial cells (HUVEC);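 further: cells exposed to compound for 24 h before staining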
Procedure, shortened: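 Cytotoxicity readout: sulforhodamine B (0.1%) staining of total protein after 10% TCA fixation, measured at 560 nm in human umbilical vein endothelium at 24 h. DMSO set the baseline; fitting was bidirectional.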

[13] = BSK_BE3C_SRB: Viability Assessment in the BioMAP Diversity Plus: BE3C Assay (AID 2283028); conditions: primary human bronchial epithelial cells
Procedure, shortened: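 Overt cytotoxicity was assessed as total protein in confluent human primary bronchial epithelial cultures 24 h after chemical addition, using 0.1% sulforhodamine B staining read at 560 nm.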

[14] = read-out: Thrombomodulin, THBD (gene 7056); test: BSK_3C_Thrombomodulin: BioMAP Diversity Plus: 3C Assay for Thrombomodulin Biomarker Activity (AID 2283029); conditions: primary human endothelial cells (HUVEC); actives raise or lower the signal
Procedure, shortened: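 ELISA measurement of thrombomodulin on HUVEC surface 24 h after chemical dosing; activity fitted in both directions relative to DMSO vehicle.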

[15] = read-out: Urokinase-type plasminogen activator receptor (uPAR), PLAUR (gene 5329); test: BSK_4H_uPAR: BioMAP Diversity Plus: 4H Assay for Urokinase-type plasminogen activator receptor (uPAR) Biomarker Activity (AID 2283030); conditions: primary human endothelial cells (HUVEC); actives raise or lower the signal
Procedure, shortened: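 Chemicals are dosed onto human vascular endothelial primary cells (umbilical vein). After 24 h, uPAR is read by ELISA. Gain or loss of signal is fitted relative to DMSO.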

[16] = molecular target: Retinoic acid receptor RXR-alpha (Homo sapiens) (UniProt P19793); test: ATG_RXRa_TRANS: Attagene TRANS-FACTORIAL HepG2 Assay for human Retinoid X Receptor alpha (RXRa) (AID 2283012; active means hit-call score of the fitted dose curve at least 0.9, where 1 is the maximum)
Chain of Retinoic acid receptor RXR-alpha (Homo sapiens) (P19793 whole entry, looked up, the tested form may be a part): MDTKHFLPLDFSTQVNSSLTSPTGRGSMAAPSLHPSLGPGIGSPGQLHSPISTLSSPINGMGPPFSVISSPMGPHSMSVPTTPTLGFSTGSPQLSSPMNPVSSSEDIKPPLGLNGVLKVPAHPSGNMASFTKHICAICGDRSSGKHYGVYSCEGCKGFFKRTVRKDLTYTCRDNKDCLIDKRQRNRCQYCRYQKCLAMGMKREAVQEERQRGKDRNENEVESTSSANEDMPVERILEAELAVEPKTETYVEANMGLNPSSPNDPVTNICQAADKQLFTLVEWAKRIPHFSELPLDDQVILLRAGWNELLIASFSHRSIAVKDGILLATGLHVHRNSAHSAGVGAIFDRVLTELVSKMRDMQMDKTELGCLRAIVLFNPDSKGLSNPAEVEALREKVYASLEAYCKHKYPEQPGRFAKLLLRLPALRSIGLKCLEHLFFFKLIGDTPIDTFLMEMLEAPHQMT
Procedure, shortened: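 TRANS format reporting activity of exogenous RXRa-Gal4 chimera in transiently transfected HepG2, 24 h exposure. Reporter transcripts quantified by RT-PCR with capillary electrophoresis, with gain of signal scored relative to DMSO.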

[17] = molecular target: human Retinoid X Receptor beta (RXRb), RXRB (gene 6257) (UniProt P28702); test: ATG_RXRb_TRANS: Attagene TRANS-FACTORIAL HepG2 Assay for human Retinoid X Receptor beta (RXRb) (AID 2283013; active means hit-call score of the fitted dose curve at least 0.9, where 1 is the maximum)
Chain of human Retinoid X Receptor beta (RXRb), RXRB (gene 6257) (P28702 whole entry, looked up, the tested form may be a part): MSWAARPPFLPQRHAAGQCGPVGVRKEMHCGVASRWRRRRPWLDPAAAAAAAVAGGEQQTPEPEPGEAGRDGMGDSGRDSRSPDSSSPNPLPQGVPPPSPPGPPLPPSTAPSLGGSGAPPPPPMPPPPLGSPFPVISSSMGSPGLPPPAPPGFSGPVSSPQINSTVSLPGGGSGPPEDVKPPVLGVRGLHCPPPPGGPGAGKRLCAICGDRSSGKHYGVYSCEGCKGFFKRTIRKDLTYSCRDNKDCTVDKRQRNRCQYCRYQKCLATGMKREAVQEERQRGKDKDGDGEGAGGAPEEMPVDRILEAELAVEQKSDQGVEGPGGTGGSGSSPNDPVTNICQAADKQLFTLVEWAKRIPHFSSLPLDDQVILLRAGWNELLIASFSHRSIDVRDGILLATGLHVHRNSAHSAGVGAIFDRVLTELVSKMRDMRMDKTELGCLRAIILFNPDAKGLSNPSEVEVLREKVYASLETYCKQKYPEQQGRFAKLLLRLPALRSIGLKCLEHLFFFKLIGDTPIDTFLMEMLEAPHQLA
Procedure, shortened: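 Readout is reporter transcript induction after 24 h dosing. It is measured by RT-PCR of total RNA followed by fluorescent capillary electrophoresis. HepG2 liver cells carry transfected multiple reporter units driven by an exogenous RXRb-Gal4 fusion; activity is relative to DMSO.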

[18] = read-out: Interleukin-8 (IL8), CXCL8 (gene 3576); test: BSK_3C_IL8: BioMAP Diversity Plus: 3C Assay for Interleukin-8 (IL8) Biomarker Activity (AID 2283020); conditions: primary human endothelial cells (HUVEC); actives raise or lower the signal
Procedure, shortened: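 IL-8 was measured by ELISA in HUVEC cultures 24 h after chemical dosing, with gain or loss of signal fitted relative to DMSO. Parallel SRB total-protein staining tracked overt cytotoxicity.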

[19] = molecular target: human Thyroid Receptor alpha (THRa1), THRA (gene 7067) (UniProt P10827); test: ATG_THRa1_TRANS: Attagene TRANS-FACTORIAL HepG2 Assay for human Thyroid Receptor alpha (THRa1) (AID 2283014; active means hit-call score of the fitted dose curve at least 0.9, where 1 is the maximum)
Chain of human Thyroid Receptor alpha (THRa1), THRA (gene 7067) (P10827 whole entry, looked up, the tested form may be a part): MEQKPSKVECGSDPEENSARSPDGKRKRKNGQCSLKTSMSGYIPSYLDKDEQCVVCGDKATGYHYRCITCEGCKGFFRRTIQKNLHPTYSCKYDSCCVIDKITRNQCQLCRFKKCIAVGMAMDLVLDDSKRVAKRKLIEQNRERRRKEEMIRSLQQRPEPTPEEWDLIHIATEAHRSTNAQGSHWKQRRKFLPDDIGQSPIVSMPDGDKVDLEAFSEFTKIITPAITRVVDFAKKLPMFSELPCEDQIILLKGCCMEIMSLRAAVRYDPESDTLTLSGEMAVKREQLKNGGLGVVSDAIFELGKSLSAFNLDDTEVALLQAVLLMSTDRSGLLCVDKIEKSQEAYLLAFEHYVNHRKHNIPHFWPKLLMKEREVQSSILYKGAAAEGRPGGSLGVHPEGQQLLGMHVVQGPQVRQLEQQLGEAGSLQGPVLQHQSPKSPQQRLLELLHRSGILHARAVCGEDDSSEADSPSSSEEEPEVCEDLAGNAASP
Procedure, shortened: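 First, HepG2 cells receive multiple GAL4-UAS reporter units and the chimeric receptor. They are then dosed for 24 h, after which RNA is reverse-transcribed, amplified, labelled, HpaI-cut and sized by capillary electrophoresis; gain relative to DMSO is scored.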

Measured: AC50

Chain of E-selectin (Homo sapiens) (P16581 whole entry, looked up): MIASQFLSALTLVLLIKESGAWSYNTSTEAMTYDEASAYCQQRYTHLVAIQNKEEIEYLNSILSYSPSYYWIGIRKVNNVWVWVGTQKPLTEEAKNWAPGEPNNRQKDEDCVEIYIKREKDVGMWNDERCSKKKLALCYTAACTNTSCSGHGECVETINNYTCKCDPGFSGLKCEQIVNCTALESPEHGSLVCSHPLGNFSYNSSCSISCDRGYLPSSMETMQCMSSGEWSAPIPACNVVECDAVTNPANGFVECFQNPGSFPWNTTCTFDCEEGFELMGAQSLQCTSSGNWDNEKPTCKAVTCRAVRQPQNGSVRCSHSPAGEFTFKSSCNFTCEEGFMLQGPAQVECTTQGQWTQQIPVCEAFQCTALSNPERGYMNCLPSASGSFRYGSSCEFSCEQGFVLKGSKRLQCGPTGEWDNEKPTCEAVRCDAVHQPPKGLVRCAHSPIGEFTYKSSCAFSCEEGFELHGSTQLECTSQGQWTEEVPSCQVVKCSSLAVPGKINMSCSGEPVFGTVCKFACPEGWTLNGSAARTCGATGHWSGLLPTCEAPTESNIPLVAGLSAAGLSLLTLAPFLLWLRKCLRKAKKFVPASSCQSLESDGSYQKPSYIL

C=CC(=O)NCNC(=O)C=C
inactive: [1] | [2] | [3] | [4] | [5] | [6] | [7] | [8] | [9] | [10] | [11] | [12] | [13] | [14] | [15]

Cc1ccccc1O
inactive: [16] | [1] | [2] | [3] | [4] | [5] | [6] | [7] | [8] | [9] | [10] | [11] | [14] | [15]

Nc1ccc(-c2ccc(N)cc2)cc1
active: [17] 27.5 µM
inactive: [16] | [1] | [2] | [3] | [4] | [5] | [6] | [7] | [8] | [9] | [10] | [11] | [14] | [15]

C=CC(N)=O
active: [16] 157 µM | [17] 15.8 µM
inactive: [1] | [2] | [3] | [4] | [5] | [18] | [6] | [7] | [8] | [9] | [10] | [11] | [14] | [15]

CC1=C2C[C@H]3[C@@H](CC=C4C[C@@H](O)CC[C@@]43C)[C@@H]2CC[C@]12O[C@@H]1C[C@H](C)CN[C@H]1[C@H]2C
active: [3] 2.82 µM | [10] 4.9 µM
inactive: [1] | [2] | [4] | [5] | [6] | [8] | [9] | [11] | [12] | [13] | [14] | [15]

Cc1cccc([N+](=O)[O-])c1
inactive: [17] | [1] | [2] | [3] | [4] | [5] | [18] | [6] | [7] | [8] | [9] | [10] | [11] | [14] | [15]

O=C(NC(=O)c1c(F)cccc1F)Nc1cc(Cl)c(OC(F)(F)C(F)F)c(Cl)c1
inactive: [16] | [17] | [19] | [1] | [2] | [3] | [4] | [5] | [6] | [8] | [9] | [11] | [12] | [14] | [15]
active: [10] 39 µM

Cc1cccc(C)c1N
inactive: [1] | [2] | [3] | [4] | [5] | [18] | [6] | [8] | [9] | [10] | [11] | [14] | [15]
